This note sets out measurements from PubChem BioAssay (EPA / NIEHS).

A short description of experiment [1]: CEETOX_H295R_ESTRADIOL: CeeTox H295R High-throughput Steroidogenesis Assay for Estradiol (AID 2283440).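 Further: estradiol secreted into medium quantified by LC-MS/MS after dansyl derivatisation.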 Particulars: actives raise or lower the signal. The gist of the method:
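Readout is estradiol in conditioned medium, quantified by reverse-phase HPLC-MS/MS against a 7-point standard curve. Cells: H295R, forskolin-stimulated, then dosed 48 h in 0.1% DMSO; activity fitted in both directions relative to DMSO.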

A short description of experiment [2]: CEETOX_H295R_ESTRONE: CeeTox H295R High-throughput Steroidogenesis Assay for Estrone (AID 2283441). Particulars: actives raise or lower the signal. The method in brief: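 Estrone secreted into medium quantified by LC-MS/MS after dansyl chloride derivatization, following 48 h chemical exposure (0.1% DMSO final) of forskolin-prestimulated (10 uM, 48 h) H295R cells; gain or loss fitted against DMSO; MTT viability in same wells.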

A short description of experiment [3]: CEETOX_H295R_PROG: CeeTox H295R High-throughput Steroidogenesis Assay for Progesterone (PROG) (AID 2283442). The conditions noted are these: actives raise or lower the signal. The gist of the method: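 Measured analyte is progesterone secreted by H295R cells at 48 h of chemical treatment, following 10 uM forskolin priming. Quantitation used HPLC-MS/MS against a 7-point standard curve; cytotoxicity was checked by MTT absorbance.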

Read-out in experiment [4]: Tumor necrosis factor receptor superfamily member 6 (Homo sapiens) (UniProt P25445)
The experiment is described as follows: LTEA_HepaRG_FAS: Life Technologies and Expression Analysis (LTEA) Assay for Fas cell surface death receptor (FAS) using HepaRG (AID 2283447). The conditions noted are these: mRNA level, 48 h; actives raise or lower the signal. The method in brief:
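FAS transcript level was measured by TaqMan qRT-PCR against three housekeeping genes after 48 h chemical exposure. Cells were HepaRG, 0.5% DMSO vehicle, with a top concentration of 100 uM and half-log dilutions over eight points, in duplicate.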

Read-out in experiment [5]: Cyclin D2 (CCND2), CCND2 (gene 894)
In words: LTEA_HepaRG_CCND2: Life Technologies and Expression Analysis (LTEA) Assay for Cyclin D2 (CCND2) using HepaRG (AID 2283449). The conditions noted are these: mRNA level, 48 h; actives raise or lower the signal. The gist of the method: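 CCND2 transcript levels, quantified by qRT-PCR and normalised to three housekeeping genes, were fitted bidirectionally against 0.5% DMSO. HepaRG cultures were dosed 48 h in duplicate with an 8-point half-log series up to 100 uM.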

Read-out in experiment [6]: Cyclin Dependent Kinase Inhibitor 1A (CDKN1A), CDKN1A (gene 1026)
The experiment is described as follows: LTEA_HepaRG_CDKN1A: Life Technologies and Expression Analysis (LTEA) Assay for Cyclin Dependent Kinase Inhibitor 1A (CDKN1A) using HepaRG (AID 2283450). The conditions noted are these: mRNA level, 48 h; actives raise or lower the signal. The method in brief:
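Gain or loss of CDKN1A transcript is scored by bidirectional fitting against 0.5% DMSO vehicle. Human HepaRG cultures receive chemicals for 48 h across an 8-point series peaking at 100 uM; expression comes from qRT-PCR.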

Read-out in experiment [7]: Cyclin D1 (CCND1), CCND1 (gene 595)
The experiment is described as follows: LTEA_HepaRG_CCND1: Life Technologies and Expression Analysis (LTEA) Assay for Cyclin D1 (CCND1) using HepaRG (AID 2283451).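 On AC50: differentiated human HepaRG liver cells in serum-free induction medium; TaqMan qRT-PCR transcript level normalised to ACTB GAPDH and POLR2A housekeeping genes.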 The conditions noted are these: mRNA level, 48 h; actives raise or lower the signal. The method in brief: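 Expression change is measured by qRT-PCR in HepaRG cells after 48 h treatment across eight concentrations topping at 100 uM, with duplicate wells and DMSO (0.5%) serving as baseline for bidirectional fitting.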

Read-out in experiment [8]: catalase (CAT), CAT (gene 847)
The experiment is described as follows: LTEA_HepaRG_CAT: Life Technologies and Expression Analysis (LTEA) Assay for catalase (CAT) using HepaRG (AID 2283452).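 On AC50: TaqMan qRT-PCR signal normalized to ACTB GAPDH and POLR2A housekeeping genes.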 The conditions noted are these: mRNA level, 48 h; actives raise or lower the signal. The method in brief:
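Expression of CAT was quantified by TaqMan qRT-PCR with ACTB/GAPDH/POLR2A normalization after 48 h chemical exposure of HepaRG. Eight-point half-log series, top 100 uM, in 0.5% DMSO; gain or loss fitted against vehicle.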

Read-out in experiment [9]: Fatty acid synthase (Homo sapiens) (UniProt P49327)
The experiment is described as follows: LTEA_HepaRG_FASN: Life Technologies and Expression Analysis (LTEA) Assay for Fatty Acid Synthase (FASN) using HepaRG (AID 2283448).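 On AC50: differentiated human HepaRG liver cells in serum-free induction medium.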 Particulars: mRNA level, 48 h; actives raise or lower the signal. The method in brief:
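Cells were plated, cultured 48 h, switched to serum-free induction medium, then dosed in duplicate (max 100 uM, half-log dilutions, 0.5% DMSO) for 48 h. RNA was then isolated and FASN quantified by qRT-PCR.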

Read-out in experiment [10]: flavin-containing dimethylaniline monooxygenases 3 (FMO3), FMO3 (gene 2328)
The experiment is described as follows: LTEA_HepaRG_FMO3: Life Technologies and Expression Analysis (LTEA) Assay for flavin-containing dimethylaniline monooxygenases 3 (FMO3) using HepaRG (AID 2283453).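 On AC50: differentiated human HepaRG liver cells in serum-free induction medium; FMO3 transcript by TaqMan qRT-PCR normalized to ACTB GAPDH and POLR2A.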 The conditions noted are these: mRNA level, 48 h; actives raise or lower the signal. The gist of the method:
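FMO3 transcript quantified by TaqMan qRT-PCR against three housekeeping genes after 48 h chemical exposure of HepaRG cells. Eight-point half-log series, top 100 uM, 0.5% DMSO vehicle; phenobarbital 1mM induction control; up- or down-regulation fitted.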

Calls of active or inactive are those of the source. How the source made its calls: active means hit-call score of the fitted dose curve at least 0.9, where 1 is the maximum; inactive means score below 0.9.

Sequence of Fatty acid synthase (Homo sapiens) (P49327 whole entry, looked up): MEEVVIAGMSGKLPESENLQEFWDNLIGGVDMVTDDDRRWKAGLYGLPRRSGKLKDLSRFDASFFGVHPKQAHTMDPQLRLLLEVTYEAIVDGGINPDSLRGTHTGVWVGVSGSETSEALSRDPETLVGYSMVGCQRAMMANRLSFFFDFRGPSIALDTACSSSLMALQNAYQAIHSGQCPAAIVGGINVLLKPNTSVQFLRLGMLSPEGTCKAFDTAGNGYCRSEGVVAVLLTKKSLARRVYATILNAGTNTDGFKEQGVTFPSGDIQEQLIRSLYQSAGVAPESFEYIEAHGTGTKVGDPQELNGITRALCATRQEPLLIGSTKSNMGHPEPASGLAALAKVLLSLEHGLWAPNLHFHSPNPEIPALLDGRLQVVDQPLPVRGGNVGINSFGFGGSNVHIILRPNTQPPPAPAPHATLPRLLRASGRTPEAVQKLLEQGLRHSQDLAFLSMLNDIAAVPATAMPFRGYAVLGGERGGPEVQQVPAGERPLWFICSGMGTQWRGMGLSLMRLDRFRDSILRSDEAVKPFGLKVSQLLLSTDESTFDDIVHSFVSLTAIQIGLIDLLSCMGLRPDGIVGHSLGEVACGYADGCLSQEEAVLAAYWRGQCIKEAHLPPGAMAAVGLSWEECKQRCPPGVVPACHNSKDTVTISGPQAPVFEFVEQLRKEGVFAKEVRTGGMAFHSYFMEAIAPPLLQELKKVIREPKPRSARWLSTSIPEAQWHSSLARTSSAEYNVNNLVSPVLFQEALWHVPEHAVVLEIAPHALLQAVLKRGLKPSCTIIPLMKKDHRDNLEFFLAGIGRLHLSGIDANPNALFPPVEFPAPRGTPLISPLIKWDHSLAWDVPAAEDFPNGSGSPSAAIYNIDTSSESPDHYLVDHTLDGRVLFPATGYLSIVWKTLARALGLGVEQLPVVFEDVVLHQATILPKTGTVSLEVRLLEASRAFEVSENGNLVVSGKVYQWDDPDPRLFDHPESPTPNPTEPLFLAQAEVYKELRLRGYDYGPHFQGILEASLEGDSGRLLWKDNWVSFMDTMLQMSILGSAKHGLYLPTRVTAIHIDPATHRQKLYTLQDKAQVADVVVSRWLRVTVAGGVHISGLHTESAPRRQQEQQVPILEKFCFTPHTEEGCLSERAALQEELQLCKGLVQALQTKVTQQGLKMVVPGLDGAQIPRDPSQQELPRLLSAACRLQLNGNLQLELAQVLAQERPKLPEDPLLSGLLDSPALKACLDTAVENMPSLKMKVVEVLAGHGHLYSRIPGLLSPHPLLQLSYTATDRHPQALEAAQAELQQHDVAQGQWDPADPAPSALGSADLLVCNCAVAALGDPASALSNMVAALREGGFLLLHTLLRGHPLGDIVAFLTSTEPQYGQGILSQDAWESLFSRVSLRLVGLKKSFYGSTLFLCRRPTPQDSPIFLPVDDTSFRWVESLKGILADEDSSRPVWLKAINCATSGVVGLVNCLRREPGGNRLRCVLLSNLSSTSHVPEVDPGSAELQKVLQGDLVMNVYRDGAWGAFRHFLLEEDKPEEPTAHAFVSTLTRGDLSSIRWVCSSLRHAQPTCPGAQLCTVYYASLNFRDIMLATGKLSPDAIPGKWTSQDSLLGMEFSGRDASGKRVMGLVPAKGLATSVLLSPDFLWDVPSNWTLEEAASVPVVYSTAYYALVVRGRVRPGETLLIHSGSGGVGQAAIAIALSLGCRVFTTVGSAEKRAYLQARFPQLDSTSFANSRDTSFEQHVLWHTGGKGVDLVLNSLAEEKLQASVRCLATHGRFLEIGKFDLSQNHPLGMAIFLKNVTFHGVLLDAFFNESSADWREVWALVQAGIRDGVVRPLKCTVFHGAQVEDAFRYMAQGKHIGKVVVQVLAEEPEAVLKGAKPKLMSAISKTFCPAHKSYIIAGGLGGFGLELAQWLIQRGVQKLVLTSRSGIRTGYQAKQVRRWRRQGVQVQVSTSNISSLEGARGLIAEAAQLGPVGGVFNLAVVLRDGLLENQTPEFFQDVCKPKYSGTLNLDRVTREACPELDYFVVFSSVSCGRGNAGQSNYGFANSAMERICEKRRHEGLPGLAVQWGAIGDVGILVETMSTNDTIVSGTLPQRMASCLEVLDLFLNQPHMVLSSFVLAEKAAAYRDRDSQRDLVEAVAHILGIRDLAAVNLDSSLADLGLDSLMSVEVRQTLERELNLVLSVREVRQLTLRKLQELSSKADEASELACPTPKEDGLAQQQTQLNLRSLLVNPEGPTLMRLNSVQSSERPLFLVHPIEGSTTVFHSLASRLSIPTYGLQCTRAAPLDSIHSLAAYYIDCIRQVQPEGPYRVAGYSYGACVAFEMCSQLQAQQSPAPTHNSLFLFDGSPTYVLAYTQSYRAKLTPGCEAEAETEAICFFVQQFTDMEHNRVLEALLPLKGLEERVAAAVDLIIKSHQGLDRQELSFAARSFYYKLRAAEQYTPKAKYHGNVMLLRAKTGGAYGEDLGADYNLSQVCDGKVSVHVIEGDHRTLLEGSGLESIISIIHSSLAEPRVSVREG

Consider `CCCN(CCC)C(=O)SCC`, for which the call in experiment [1], in [2], in [3], in experiment [4], in [5] and in [6] was inactive. Further, the outcome in experiment [7] and in experiment [8] was inactive.
Take `CCOC(=O)C(C)Oc1ccc(Oc2cnc3cc(Cl)ccc3n2)cc1` (centres undefined): the compound was called inactive in [3], in [4], in [5], in [6], in [7] and in experiment [8].
For the compound `CCCCOC(=O)[C@@H](C)Oc1ccc(Oc2ccc(C(F)(F)F)cn2)cc1`, the compound was called inactive in experiment [1], in experiment [2], in [3], in experiment [4], in experiment [5] and in experiment [6]. The compound was called inactive in [7] and in [8].
Usually AC50 stands for the midpoint of the concentration-response curve, whichever way the signal moves. Consider `C[C@]12CC[C@@H]3c4ccc(O)cc4C[C@@H](CCCCCCCCCS(=O)CCCC(F)(F)C(F)(F)F)[C@H]3[C@@H]1CC[C@@H]2O` (some centres undefined), for which the AC50 in experiment [4] was 0.0482 µM (active); in [5], 0.05 µM (active); in [7] it was 0.0338 µM (active); in [8], 15.6 µM (active). Further, the outcome in experiment [6] was inactive.
With `N#CSCSc1nc2ccccc2s1`, the call in experiment [4], in experiment [5], in experiment [6], in experiment [7] and in experiment [8] was inactive. Moreover, the AC50 in experiment [9] was 68.3 µM (active).
`COC(=O)c1ccc(I)cc1S(=O)(=O)NC(=O)Nc1nc(C)nc(OC)n1`: the result in experiment [4], in experiment [5], in experiment [6], in [7] and in [8] was inactive.
As to `CCOC(=O)NCCOc1ccc(Oc2ccccc2)cc1`, the AC50 was 85.4 µM (active) in experiment [4], 83.4 µM (active) in experiment [6], 89.3 µM (active) in experiment [8] and 96 µM (active) in experiment [10]. Moreover, the outcome in [5] and in [7] was inactive.
In the case of `COC(=O)CSc1cc(N=c2sc(=O)n3n2CCCC3)c(F)cc1Cl`, the outcome in experiment [4], in experiment [5], in experiment [6], in experiment [7] and in [8] was inactive.
For `CCCCCCC(C)OC(=O)COc1nc(F)c(Cl)c(N)c1Cl` (centres undefined), the compound was called inactive in experiment [4], in [5], in [6], in [7] and in experiment [8].
Consider `O=C(c1ccccc1)C1CCCCC1`, for which the result in experiment [4], in [5], in experiment [6], in experiment [7] and in [8] was inactive.
Consider `CCCN(CCC)c1c([N+](=O)[O-])cc(C(F)(F)F)c(N)c1[N+](=O)[O-]`, for which the call in [4], in experiment [6], in [7] and in experiment [8] was inactive.
Take `CCSC(=O)N(CC(C)C)CC(C)C`: the call in experiment [4], in [9], in experiment [5], in experiment [6], in experiment [7] and in experiment [8] was inactive.
For the compound `O=C(c1ccc(O)cc1O)c1ccc(O)cc1O`, the call in [4], in [5], in experiment [6], in experiment [7] and in experiment [8] was inactive.
Regarding `CCC(C)OC(=O)N1CCCCC1CCO` (centres undefined), the call in experiment [4], in experiment [5], in experiment [6], in [7], in [8] and in [10] was inactive.
Regarding `CCCCC(CC)COC(=O)c1ccccc1C(=O)O` (centres undefined), the compound was called inactive in experiment [4], in experiment [5], in experiment [6], in [7], in [8] and in experiment [10].
Regarding `CCCOC(=O)c1ccc(C(=O)OCCC)nc1`, the compound was classed as inactive in experiment [4], in experiment [5], in [6], in experiment [7] and in [8].
As for `CCCCOC(=O)C(C)Oc1ccc(Oc2ccc(C(F)(F)F)cn2)cc1` (centres undefined), the compound was classed as inactive in experiment [4], in [6], in experiment [7] and in [8].
`CC(C)CCCCCCc1ccc(O)cc1`: the result in [4], in experiment [5], in experiment [6], in experiment [7], in experiment [8] and in experiment [10] was inactive.
As to `COc1c(Cl)ccc(Cl)c1C(=O)O`, the outcome in experiment [9], in [5], in [6], in experiment [7] and in [8] was inactive.
In the case of `COC(=O)c1ccccc1C(=O)O`, the compound was called inactive in experiment [4], in [5], in [6], in experiment [7] and in experiment [8].
On to `N[C@@H](Cc1cc(I)c(Oc2ccc(O)c(I)c2)c(I)c1)C(=O)O`, for which the compound was classed as inactive in [4], in experiment [5], in experiment [6] and in experiment [7]. Moreover, the AC50 is 7.94 µM (active) in experiment [8] and 40 µM (active) in experiment [10].
Regarding `CCCOC(=O)NCCCN(C)C`, the call in experiment [4], in experiment [5], in [6], in [7] and in experiment [8] was inactive.
Take `OB(O)O`: the call in experiment [4], in experiment [5], in [6], in experiment [7] and in experiment [8] was inactive.
As for `CCN(CC)C(=O)c1cccc(C)c1`, the result in [4], in experiment [9], in experiment [5], in experiment [6], in experiment [7] and in experiment [8] was inactive. In addition, the outcome in experiment [10] was inactive.
On to `CCOC(=O)COc1cc(-n2ncc(C(F)(F)F)c(C)c2=O)c(F)cc1Cl`, for which the result in [4], in experiment [9], in [5], in [6], in experiment [7] and in [8] was inactive.
Take `COCCO`: the outcome in experiment [6], in [7], in experiment [8] and in experiment [10] was inactive.
With `Cc1nn(C)c(Oc2ccccc2)c1C=NOCc1ccc(C(=O)OC(C)(C)C)cc1`, the AC50 is 8.31 µM (active) in experiment [4], 6.99 µM (active) in experiment [6], 83.9 µM (active) in experiment [7] and 2.16 µM (active) in experiment [8]. The compound was classed as inactive in experiment [9].
As to `O=C(O)C1(C(=O)Nc2ccc(Cl)cc2Cl)CC1`, the outcome in [4] and in experiment [6] was inactive. The figures for the AC50 in [7] and in experiment [8] were 83.3 µM (active) and 77.4 µM (active), respectively.
Turning to `O=C(O)c1ccccc1`, the call in [4], in [5], in experiment [6], in experiment [7], in [8] and in [10] was inactive.
On to `CCOC(=O)C(C)Oc1ccc(Oc2nc3ccc(Cl)cc3o2)cc1` (centres undefined), for which the compound was classed as inactive in experiment [4], in experiment [9], in [6], in experiment [7] and in experiment [8].
